Eight compounds from PubChem BioAssay (NCI) can be followed below.

Compounds without any hit were thinned out: in the full panel of roughly 83,000, 20% have a hit.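 The endpoint reported here, percent growth, reads 100 for growth as untreated, 0 for no net growth and -100 for all cells dead.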 Values without a mark were called inactive. Activity calls are given as the source filed them. The calls were made as follows: active = growth percent below 10; inactive = the rest.

Holding throughout (assay): NCI-60 one-dose screen, 48 h (100 = growth as untreated, 0 = no growth, -100 = all killed)
What all share (conditions): 10 µM unless noted

The test system of test [1] is NCI-H23 lung.
The test system of test [2] is NCI-H226 lung.
Test [3] relates to NCI-H322M lung.
The test system of test [4] is HOP-62 NSCLC.
Test [5] deals with NCI-H460 lung.
Test [6] deals with HOP-92 NSCLC.
In test [7] the test system is NCI-H522 lung.
The subject of test [8] is A549/ATCC NSCLC.
In test [9] the test system is 786-0 renal.
The subject of test [10] is COLO 205 colon.
The test system of test [11] is DU-145 prostate.
Test [12] has as its system K-562 leukemia.
Test [13] has as its system MALME-3M melanoma.
In test [14] the test system is MDA-MB-231 breast.
For test [15], the system named is RXF 393 renal.
In test [16] the test system is SF-268 CNS.
In test [17] the test system is SF-295 CNS.
Test [18] deals with SF-539 CNS.
The subject of test [19] is UACC-257 melanoma.
The subject of test [20] is M14 melanoma.

`CN(C)c1ccc(Cc2cc(-c3ccccc3)nn(C/C(=N/O)c3ccccc3)c2=O)cc1`: the growth in test [1] is 57.4%; in [2], 60.5%; in test [3], 80.4%; in [4], 75.1%; in test [5], 42.6%; in [6], 55.9%. In addition, the growth in test [7] is 41.2%; in [8], 30.2%; in test [9], 75.4%; in test [10], 58.4%; in test [11], 91.8%; in test [12], 29.5%. Moreover, the growth in test [13] was 66.2%; in [14], 54%; in [15], 61.4%; in test [16], 55.8%; in test [17], 45.5%; in test [18], 84.3%. In addition, the growth was 62.8% in test [19] and 57% in test [20].
Take `[2H]C([2H])([2H])Oc1ccc(/C=C/C(=O)/C=C(O)/C=C/c2ccc(OC([2H])([2H])[2H])c(OC([2H])([2H])[2H])c2)cc1OC([2H])([2H])[2H]`: the growth in test [1] was 34.3%; in [2] it was 70.6%; in test [3], 103%; in test [4], 47.7%; in test [5] it was 46.7%; in test [6], 72.7%. Besides, the growth was 14.8% in [7]; 32.4% in test [8]; 48.9% in test [9]; 30.4% in [10]; 59% in test [11]; 17.6% in test [12]. The growth in test [13] is 79.2%; in [14], 72%; in test [15], 59.4%; in [16] it was 67.2%; in test [17], 39.5%; in test [18], 65.8%. Besides, the growth in test [19] was 84%; in [20] it was 52.5%.
Take `COc1ccc(-c2cc(-c3ccc(N(C)C)cc3)nc(NC(=O)c3cccnc3)n2)cc1`: the growth in [1] was 105%; in [2], 98.8%; in test [3], 93%; in test [4] it was 100%; in test [5], 96.1%; in [6], 124%. Moreover, the growth in [7] was 93%; in [8] it was 105%; in test [9] it was 103%; in test [10] it was 104%; in [11], 99.5%; in [12], 93.3%. Besides, the growth in [13] is 120%; in [14] it was 93.8%; in [15], 107%; in test [16], 90.6%; in [17], 104%; in test [18], 94.3%. Also, the growth was 120% in [19] and 124% in test [20].
On to `O=C1Nc2ccccc2/C1=C/c1cccn1CCCCCCn1c2ccccc2c(=O)c2ccccc21`, for which the growth in [1] was 73.6%; in test [2], 72.7%; in [3], 97.9%; in [4] it was 63.2%; in test [5] it was 90.7%; in test [6], 56.4%. Further, the growth in [7] was 66%; in [8], 87.9%; in test [9] it was 103%; in [10], 50.5%; in test [11], 94%; in [12] it was 66.6%. For the same compound, the growth was 90.7% in [13]; 75.4% in test [14]; 99.2% in [15]; 87% in test [16]; 97.2% in test [17]; 100% in test [18]. The growth in test [19] is 110%; in [20], 78.2%.
Turning to `NC(=N\N=C/c1ccc(Cl)cc1Cl)/C(N)=N\N=C/c1ccc(Cl)cc1Cl`, the growth in test [1] was 87.1%; in [2], 62.8%; in test [3], 41%; in [4], 83%; in test [5], 20.7%; in [6], 43.8%. In addition, the growth was 79.8% in test [7]; 62.5% in test [8]; 3.29% (active) in test [9]; 71.6% in [10]; 90.6% in [11]; 80.6% in [12]. Besides, the growth in [13] was 88.3%; in [14] it was 71.1%; in test [15] it was 83.6%; in test [16] it was 89.7%; in [17] it was 60%; in test [18], 43.5%. The growth was 118% in test [19] and 105% in test [20].
Consider `C#CCOc1ccc(C2=NN(C)C3N=C(Cl)c4ncn(C)c4N23)cc1OCC#C` (stereo not given), for which the growth was 89.7% in test [1]; 83.4% in test [2]; 90.2% in test [3]; 95.5% in test [4]; 105% in test [5]; 79.8% in test [6]. The growth in [7] is 87.3%; in [8], 104%; in test [9] it was 105%; in [10], 102%; in [11] it was 104%; in [12], 93.5%. In addition, the growth in test [13] was 112%; in [14] it was 95.9%; in [15], 82.7%; in [16], 105%; in test [17], 94.3%; in [18], 90%. Moreover, the growth is 97.2% in test [19] and 104% in [20].
Consider `COc1cccc(C2C3=C(COC3=O)N(CCO)c3cc4c(cc32)OCCO4)c1` (stereo not given), for which the growth in test [1] is 12.5%; in [2] it was 38.3%; in test [3], 39%; in test [4], 23.4%; in [5] it was 5.46% (active); in [6] it was 27.6%. Moreover, the growth in [7] was -14.6% (active); in test [8], 24.6%; in test [9], 19.3%; in test [10] it was -68% (active); in test [11], -38.9% (active); in [12] it was 6.5% (active). Further, the growth is 69.6% in [13]; 8.33% (active) in test [14]; 11.2% in test [15]; 23.8% in test [16]; -5.81% (active) in [17]; -23.1% (active) in [18]. Further, the growth in [19] was 53.6%; in test [20] it was -11.7% (active).
Consider `Cc1c2ccncc2c(C)c2c1c1ccccc1n2CCCCCC(=O)O`, for which the growth in test [1] was 84.7%; in test [2] it was 75.6%; in test [3], 96.1%; in [4], 83%; in test [5], 97.1%; in test [6], 80.6%. Further, the growth in test [7] is 101%; in test [8], 89.8%; in test [9] it was 103%; in test [10], 109%; in test [11], 104%; in [12], 92.5%. Besides, the growth in test [13] is 108%; in [14], 81.2%; in test [15], 93.2%; in [16], 86.6%; in [17], 95.3%; in test [18], 90.2%. The growth in [19] is 106%; in [20], 103%.
